# Screening data: PubChem, Sanford-Burnham Center for Chemical Genomics
# Neddyl block: blocks human cullin neddylation; P61081+Q13564; AID 651699; TR-FRET cullin neddylation, biochemical; inhibition, % at 25 µM; 0.58% of 360,000 active; in the data active = inhibition above about 36%
# GC-A act: GC-A (human) enzyme activation | HEK293 GC-A cells, cGMP TR-FRET, EC30 ANP; 0% at EC30 ANP, 100% saturating ANP | activation, % at 10 µM | 0.14% of 370,000 active; in the data active = activation above about 40%
# Target sequence (P16066 whole entry, looked up): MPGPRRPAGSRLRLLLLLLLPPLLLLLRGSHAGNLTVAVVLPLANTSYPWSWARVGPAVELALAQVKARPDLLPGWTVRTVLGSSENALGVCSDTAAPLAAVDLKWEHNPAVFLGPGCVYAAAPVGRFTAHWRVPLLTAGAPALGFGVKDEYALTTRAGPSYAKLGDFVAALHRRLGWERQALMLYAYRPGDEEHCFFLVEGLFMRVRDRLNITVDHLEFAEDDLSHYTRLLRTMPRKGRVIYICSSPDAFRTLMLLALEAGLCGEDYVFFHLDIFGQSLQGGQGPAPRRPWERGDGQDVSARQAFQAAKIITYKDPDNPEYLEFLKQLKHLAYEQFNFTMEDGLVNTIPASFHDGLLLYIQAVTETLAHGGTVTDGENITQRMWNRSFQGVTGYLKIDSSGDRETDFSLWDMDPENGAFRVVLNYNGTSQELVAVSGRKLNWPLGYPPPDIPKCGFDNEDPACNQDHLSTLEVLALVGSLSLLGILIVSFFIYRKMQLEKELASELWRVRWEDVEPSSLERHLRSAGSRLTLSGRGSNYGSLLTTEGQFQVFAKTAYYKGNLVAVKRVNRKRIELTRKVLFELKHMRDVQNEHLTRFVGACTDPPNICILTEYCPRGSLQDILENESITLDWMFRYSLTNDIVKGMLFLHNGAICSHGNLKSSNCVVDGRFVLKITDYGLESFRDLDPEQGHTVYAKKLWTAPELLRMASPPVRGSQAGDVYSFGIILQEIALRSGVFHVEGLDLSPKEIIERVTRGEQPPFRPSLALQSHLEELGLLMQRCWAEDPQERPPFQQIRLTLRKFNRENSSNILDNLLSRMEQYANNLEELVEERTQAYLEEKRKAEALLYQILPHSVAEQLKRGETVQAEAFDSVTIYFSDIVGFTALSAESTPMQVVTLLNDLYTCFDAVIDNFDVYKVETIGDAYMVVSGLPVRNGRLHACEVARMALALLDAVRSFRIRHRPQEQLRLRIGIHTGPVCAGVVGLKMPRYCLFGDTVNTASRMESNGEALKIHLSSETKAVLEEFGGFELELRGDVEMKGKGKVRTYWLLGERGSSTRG
# A3A deaminase: inhibitors of human APOBEC3A DNA deaminase; recombinant A3A, FAM/TAMRA ssDNA deamination fluorescence; inhibition, % at 20 µM; 0.41% of 330,000 active; AID 493011;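 active = at least 40% inhibition at 20 µM here, with at most 30% in a related deaminase screen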;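 also: plate controls were A3A with DMSO for no effect and wells lacking A3A enzyme for full effect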
# APOBEC3G inh: blocks human APOBEC3G single-stranded DNA deamination; Q9HC16; AID 493012; recombinant A3G, ssDNA deamination FAM/TAMRA fluorescence; 0.28% of 330,000 active; inhibition, % at 20 µM;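 active = inhibition of at least 40% at 20 µM, with no more than 30% in the related APOBEC3A deaminase screen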;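 also: plate controls were DMSO wells with A3G for no effect and wells lacking A3G enzyme for full effect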
# PfGluPho inh: PfG6PD (Plasmodium falciparum) enzyme inhibition; PfGluPho enzyme, NADPH resazurin-diaphorase fluorescence; inhibition, % at 20 µM; 0.78% of 350,000 active;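 active = inhibition reaching at least a set limit at 20 µM in the primary screen, cut at about 59% in these data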;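 also: 0% = DMSO wells with substrate and 100% = DMSO wells lacking glucose-6-phosphate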
# NPR2 activator: GC-B (human) receptor activation; P20594; HEK293-GC-B cells, CNP EC30, cGMP TR-FRET; 0% at EC30 CNP, 100% saturating CNP; activation, % at 10 µM; 0.11% of 370,000 active; AID 1920062;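 active = activation at 10 µM reaching about 35% in either raw or pattern-adjusted values, limit read from the data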
# PfG6PD confirm: PfG6PD inhibition, single-dose confirmed; shares compounds with PfGluPho inh; recombinant PfGluPho, NADPH-diaphorase-resazurin fluorescence; inhibition, % at 20 µM; 34% of 2,400 active; AID 504753;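 active = inhibition of at least 50% at 20 µM in any single replicate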;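 also: 0% = DMSO with substrate and 100% = DMSO lacking glucose-6-phosphate substrate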
# Diaph ctr 10uM: inhibits diaphorase or oxidizes, flagging false PfG6PD hits; diaphorase-coupled resazurin reduction, fluorescence, NADPH 10 uM; inhibition, % at 20 µM; 39% of 820 active; AID 504862; shares compounds with PfGluPho inh;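 active = average inhibition reaching 50% or more with the compound at 20 µM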;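 also: resorufin red fluorescence formed as diaphorase reduces resazurin using NADPH; 0% = DMSO with enzyme and 100% = DMSO without enzyme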
# Diaph ctr 30uM: diaphorase inhibition or oxidation at 30 uM NADPH; shares compounds with PfGluPho inh; Diaphorase/resazurin coupled assay, resorufin fluorescence; inhibition, % at 20 µM; 29% of 820 active; AID 504863;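 active = inhibition averaging 50% or more, tested at 20 µM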;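 also: 0% = DMSO with enzyme and 100% = DMSO wells lacking diaphorase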
# The depositor's hits bear a star; . = no result shown. This is a sample that favours compounds with a hit; in the whole collection about 2% have one here.
SMILES,Neddyl block,GC-A act,A3A deaminase,APOBEC3G inh,PfGluPho inh,NPR2 activator,PfG6PD confirm,others
Cc1ccc(NC2Sc3ccccc3NC2=O)cc1Cl (stereo unspecified),-7.9,0.5,1.0,-6.6,82.3*,-0.1,-6.0,
CCN(C[C@H]1[C@@H](c2ccc(C3=CCCC3)cc2)[C@H](CO)N1Cc1ccccn1)S(=O)(=O)c1ccccc1[N+](=O)[O-],.,-1.3,.,.,.,-3.0,.,
CN(C)c1ccc(/C=C/c2ccc3ccccc3[n+]2C)cc1,-14.8,-48.0,27.2,20.5,27.6,-53.2,.,
Cc1cccc(C(=O)Nc2cccc(C(=O)N3CCOCC3)c2)c1,-6.0,3.4,3.8,-0.2,-3.0,5.8,.,
CCN1/C(=C/C(=O)c2ccco2)Sc2ccccc21,17.9,2.2,-10.1,0.3,77.2*,7.1,34.5,
C=CCn1c2ccccc2c(=O)c2cc(C#Cc3ccccn3)ccc21,.,2.1,-3.2,-11.7,80.0*,4.1,35.7,
O=C1C=CC(=O)c2c(O)c(N3CCN(CCO)CC3)c(Cl)c(O)c21,-10.6,-5.5,.,.,102.5*,-1.8,89.3*,Diaph ctr 10uM=53.9*;Diaph ctr 30uM=57.4*
CC(C)(C)OC(=O)[C@H](Cc1ccccc1)NC(=O)c1nc[nH]c1C(=O)N[C@@H](Cc1ccccc1)C(=O)OC(C)(C)C,-1.4,-2.6,2.4,-3.8,21.9,4.7,.,
Cc1ccc2[nH]c3c(N4CCN(Cc5ccccc5)CC4)ncnc3c2c1,.,-12.5,-1.2,0.3,9.4,-9.2,.,
COC(=O)[C@]12C[C@H](CC(=O)NCCC(C)C)C(=O)N(CCC3=CCCCC3)C1=C[C@H](C(C)C)O[C@@H]2C1CC1,.,-3.8,.,.,.,-3.7,.,
Clc1ccc(Cl)c(-c2nc(-c3ccncc3)no2)c1,-48.7,-1.7,-8.5,-6.7,-18.1,-0.1,.,
O=C1Nc2ccccc2C(=O)C1(Cl)Cc1ccccc1 (stereo unspecified),.,15.5,2.4,17.1,69.5*,8.3,66.4*,Diaph ctr 10uM=-1.7;Diaph ctr 30uM=-6.0
CCc1ccccc1N1CSC2=C(C#N)C(c3ccccc3F)CC(=O)N2C1 (stereo unspecified),12.7,5.0,-4.3,25.7,74.1*,-1.7,51.0*,Diaph ctr 10uM=-16.8;Diaph ctr 30uM=-12.5
O=C1C=C(c2ccccc2)C(=O)N1Nc1ccccc1,-13.2,12.8,3.0,10.2,59.8*,1.3,44.9,
N#CC1=C2SCN(Cc3ccccc3)CN2C(=O)CC1c1cccs1 (stereo unspecified),-68.1,4.5,-6.3,-1.5,70.9*,7.2,7.2,
Cc1ccc(Nc2ccc(NCc3ccccc3)nn2)cc1C,4.8,-0.8,-2.9,-7.5,4.0,-1.4,.,
COc1ccc(Oc2cn[nH]c2-c2ccc(O)cc2O)cc1,2.7,23.0,-0.9,-3.5,-44.1,7.0,.,
COC1=C(Br)C(=O)c2nc(C)ccc2C1=O,-44.6,-10.8,.,.,101.1*,2.5,73.7*,Diaph ctr 10uM=46.2;Diaph ctr 30uM=37.2
Cc1nn(-c2ccccc2)c(Cl)c1/C=N/Nc1nc2ccccc2n1C,4.3,6.2,1.0,-6.5,101.5*,5.9,46.9*,Diaph ctr 10uM=36.9;Diaph ctr 30uM=38.0
CCOC(=O)C(C)Sc1nc(N2CCOCC2)c2c(c1C#N)CC(C)(C)OC2 (stereo unspecified),5.5,24.4,1.0,-4.1,4.8,26.1,.,
O=C(CC(=O)N/N=C/c1c(F)cccc1Cl)NCc1ccccc1,.,-5.8,1.9,-0.5,77.4*,1.5,67.1*,Diaph ctr 10uM=62.4*;Diaph ctr 30uM=51.7*
CSCCC(NC(=O)c1cccc(S(=O)(=O)N2CCN(C(C)=O)CC2)c1)c1nc2ccccc2[nH]1 (stereo unspecified),-1.2,2.0,.,.,-16.6,-0.6,.,
CC(=O)N1CC[n+]2c(-c3ccc(Cl)cc3Cl)csc21,-4.0,4.2,-2.3,-5.8,59.5*,2.7,-9.2,
COCCN1Cc2cc(C(=O)OC)c3c(c2C1=O)c1cc(F)ccc1n3S(=O)(=O)c1ccc(C)cc1,.,-1.0,.,.,.,0.2,.,
CCn1c(=O)c(C(=O)CN2CCN(S(=O)(=O)c3ccccc3)CC2)c(N)n(Cc2ccccc2)c1=O,5.7,-2.7,8.2,-10.7,5.8,-1.1,.,
SMILES,Neddyl block,GC-A act,A3A deaminase,APOBEC3G inh,PfGluPho inh,NPR2 activator,PfG6PD confirm,others
C[C@H]1[C@@H](OC(=O)NCCc2c[nH]c3ccccc23)CC[C@@]23CCCN2C(=O)CCC[C@@H]13,.,-0.4,.,.,.,-3.0,.,
COC(=O)[C@]1(CNC(=O)C(C)(C)C)CC(=O)N(C)[C@@H]1c1ccccc1,.,3.8,.,.,.,0.4,.,
COc1cccc(-c2nn(C)c3sc(C(=O)NCc4ccc(C)o4)cc23)c1,35.5,12.5,1.4,1.7,63.7*,11.6,-8.7,
Cc1ccc(NC(=O)CC2Nc3ccccc3NC2=O)cc1Cl (stereo unspecified),-1.9,-1.5,.,.,-6.6,-4.8,.,
O=C(N/N=C/c1cc2c(cc1Cl)OCO2)c1ccccn1,6.9,-0.9,-0.3,-5.0,-3.4,2.0,.,
Cc1nnc(Sc2cc(NCCO)c([N+](=O)[O-])c3nonc23)s1,-2.2,6.0,.,.,85.6*,-1.4,67.8*,Diaph ctr 10uM=-1.2;Diaph ctr 30uM=20.0
CC(C)C(=O)Nc1cc(S(=O)(=O)N2CCOCC2)ccc1N1CCCCC1,8.2,5.2,-0.7,0.7,60.8*,-2.2,-14.2,
Cc1ccc(NS(=O)(=O)c2ccccc2Cl)c2c1CC(C)(C)O2,-7.7,-3.2,1.9,0.7,109.4*,-6.3,59.2*,Diaph ctr 10uM=44.1;Diaph ctr 30uM=30.2
C=CCn1c(-c2ccccc2)n[nH]c1=S,15.1,-1.2,-3.1,23.2,26.9,-0.6,.,
Cc1cc(Cl)ccc1OCC(=O)Nc1ccccc1C(=O)N1CCOCC1,7.1,-1.1,-1.3,-9.2,2.6,-2.4,.,
Brc1cc2[nH]cnc2c2ccccc12,-495.8,-1.6,0.8,-3.3,59.3*,-4.8,50.4*,Diaph ctr 10uM=28.9;Diaph ctr 30uM=28.1
Cc1cc(-c2ccc(N=Nc3c(S(=O)(=O)O)cc4cc(S(=O)(=O)O)cc(N)c4c3O)c(C)c2)ccc1N=Nc1c(S(=O)(=O)O)cc2cc(S(=O)(=O)O)cc(N)c2c1O,.,.,102.3,92.5,.,.,.,
COc1ccccc1-n1c(=O)oc2ccc(Cl)cc2c1=O,11.7,-1.1,-6.4,-9.0,60.9*,-4.5,27.4,
Cc1ccnc(NC(=O)c2sc3ccccc3c2Cl)c1,-9.7,-3.2,-0.4,-1.2,7.8,-5.8,.,
COc1ccc(/C=N\NC(=O)c2cccc([N+](=O)[O-])c2)cc1Cn1cc([N+](=O)[O-])cn1,.,1.7,-3.2,-7.7,.,-5.5,.,
Oc1ccc(N2CCN(CC(O)c3ccccc3)CC2)cc1 (stereo unspecified),-2.0,-5.4,-6.2,10.1,79.5*,-1.4,26.3,
COC(=O)c1scc(C)c1S(=O)(=O)Nc1ccc(C)cc1,-2.9,-8.0,-1.7,-7.8,70.1*,-2.0,20.8,
CN1CC=C(c2ccccc2)N(c2ccc(Br)cc2)C1=O,.,3.3,.,.,.,-2.7,.,
Nc1nc2ccccc2n1/N=C/c1ccc(-c2ccccc2)o1,17.0,-5.8,1.5,-2.9,79.8*,-3.0,13.4,
CC(=S)/C=C1\Sc2ccccc2N1C,-9.0,1.0,3.0,5.8,47.3,-2.9,.,
